Data as given in PubChem BioAssay (EPA / NIEHS).
Calls of active or inactive are those of the source. How the source made its calls: active means hit-call score of the fitted dose curve at least 0.9, where 1 is the maximum; inactive means score below 0.9.

read-out: sulfotransferase 2A1 (SULT2A1), SULT2A1 (gene 6822); assay: LTEA_HepaRG_SULT2A1: Life Technologies and Expression Analysis (LTEA) Assay for sulfotransferase 2A1 (SULT2A1) using HepaRG (AID 2283531); settings: mRNA level, 48 h; actives raise or lower the signal
Method in brief: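 Differentiated human HepaRG cells in serum-free induction medium were exposed for 48 h to eight half-log concentrations (top 100 uM, 0.5% DMSO). SULT2A1 mRNA was measured by qRT-PCR, normalized to ACTB, GAPDH and POLR2A, and fitted bidirectionally against DMSO.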

Structure (SMILES) | outcome | AC50
Cc1ccccc1O | inactive | –
C=CC(N)=O | inactive | –
Cc1cccc([N+](=O)[O-])c1 | inactive | –
Cc1ccc(O)c(C)c1 | inactive | –
CN(C)CCO | inactive | –
O=C(N[C@H]1CN2CCC1CC2)c1cc2ccoc2cn1 | inactive | –
O=S(=O)(O)C(F)(F)C(F)(F)C(F)(F)C(F)(F)C(F)(F)C(F)(F)F | inactive | –
Cc1cc(-c2ccc(N)c(C)c2)ccc1N | inactive | –
c1ccc(-c2ccccc2)cc1 | inactive | –
C1CC2OC2CC1C1CO1 (centres undefined) | inactive | –
Cc1ccccc1CO[C@@H]1C[C@@]2(C(C)C)CC[C@]1(C)O2 | inactive | –
CCC(C)c1cc([N+](=O)[O-])cc([N+](=O)[O-])c1O (centres undefined) | – | 3.13 µM (active)

read-out: Transforming Growth Factor (TGFA), TGFA (gene 7039); assay: LTEA_HepaRG_TGFA: Life Technologies and Expression Analysis (LTEA) Assay for Transforming Growth Factor (TGFA) using HepaRG (AID 2283532); settings: mRNA level, 48 h; actives raise or lower the signal
Method in brief: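 Differentiated HepaRG cells exposed 48 hours in serum-free induction medium, 0.5% DMSO vehicle, 8-point half-log series from 100 uM, in duplicate. TGFA mRNA by TaqMan qRT-PCR, normalised to ACTB, GAPDH, POLR2A; bidirectional fit versus DMSO.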

Structure (SMILES) | outcome | AC50
c1cc2ccc3cccc4ccc(c1)c2c34 | inactive | –
CCSC(=O)N(CC)C1CCCCC1 | inactive | –
CC(C)(c1ccccc1)c1ccc(O)cc1 | inactive | –
CCOP(=S)(OCC)SCSC(C)(C)C | inactive | –
CCOC(=O)C(O)(c1ccc(Cl)cc1)c1ccc(Cl)cc1 | inactive | –
Nc1ccc(-c2ccc(N)cc2)cc1 | inactive | –
COS(=O)(=O)OC | inactive | –
CCCCCCCCCC[N+](C)(C)CCCCCCCCCC | inactive | –
O=C(O)C(F)(F)C(F)(F)C(F)(F)C(F)(F)C(F)(F)C(F)(F)C(F)(F)C(F)(F)C(F)(F)F | – | 23.4 µM (active)
Cc1cccc(C)c1N | inactive | –
CCCCCCCCCc1ccc(O)cc1 | inactive | –
O=NN(c1ccccc1)c1ccccc1 | inactive | –
CCCCCCCCOC(=O)c1ccccc1C(=O)OCCCCCCCC | inactive | –
Oc1ccc(C(c2ccc(O)cc2)(C(F)(F)F)C(F)(F)F)cc1 | – | 82.4 µM (active)
O=C(O)C(F)(F)C(F)(F)C(F)(F)C(F)(F)C(F)(F)F | inactive | –
NS(=O)(=O)C(F)(F)C(F)(F)C(F)(F)C(F)(F)C(F)(F)C(F)(F)C(F)(F)C(F)(F)F | – | 12 µM (active)

Structure (SMILES) | outcome | AC50
O=S(=O)(O)C(F)(F)C(F)(F)C(F)(F)C(F)(F)F | inactive | –
CC1=C2C[C@H]3[C@@H](CC=C4C[C@@H](O)CC[C@@]43C)[C@@H]2CC[C@]12O[C@@H]1C[C@H](C)CN[C@H]1[C@H]2C | inactive | –
CCC(C)(c1ccc(O)cc1)c1ccc(O)cc1 | inactive | –
CN(C)c1nc(=O)n(C2CCCCC2)c(=O)n1C | inactive | –
Cc1ccccc1O | inactive | –
C=CC(N)=O | inactive | –
Cc1cccc([N+](=O)[O-])c1 | inactive | –
Cc1ccc(O)c(C)c1 | inactive | –
CN(C)CCO | inactive | –
O=C(N[C@H]1CN2CCC1CC2)c1cc2ccoc2cn1 | inactive | –
O=S(=O)(O)C(F)(F)C(F)(F)C(F)(F)C(F)(F)C(F)(F)C(F)(F)F | inactive | –
Cc1cc(-c2ccc(N)c(C)c2)ccc1N | inactive | –
c1ccc(-c2ccccc2)cc1 | inactive | –
C1CC2OC2CC1C1CO1 (centres undefined) | inactive | –
Cc1ccccc1CO[C@@H]1C[C@@]2(C(C)C)CC[C@]1(C)O2 | inactive | –
CCC(C)c1cc([N+](=O)[O-])cc([N+](=O)[O-])c1O (centres undefined) | – | 4.14 µM (active)
